# An excerpt weighted towards active compounds, which were near 8.7% of everything screened.
# AMA1 RON2 block – disrupts binding of P. falciparum AMA1 to RON2. AlphaScreen AMA1-biotinylated RON2 peptide binding. Potency, µM (top dose mostly 58.2 µM), inactives show top-dose activity change, negative = inhibition, most hits filed as inhibitors. actives 0.2% (n = 360,000);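 note: 0% = vehicle wells and -100% = peptide control; nearly all actives have a fitted effect of over 45% in size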
#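 AMA1 (3D7) with his tag at 25 nM final met compounds first, then biotinylated RON2 peptide at 25 nM; detection used donor plus acceptor beads, 10 µg/mL apiece, read by AlphaScreen after 30 min at room temperature.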
# VACV Venus inh – vaccinia inhibition (Venus reporter); Vaccinia virus Venus reporter expression, fluorescence; Potency, µM (highest dose often 36.5 µM), for inactives: at the highest dose activity change, negative = inhibition, hits mostly inhibitors; actives 0.46% (n = 330,000); AID 720580; calls by dose curve; tested in A549 cells; note: nearly all actives have a fitted effect of over 30% in size
# VACV mCherry inh – inhibitors of vaccinia virus infection (mCherry reporter signal). Vaccinia virus mCherry reporter infection, fluorescence. Potency, µM (top dose mostly 36.5 µM), without a hit: at the highest dose activity change, negative = inhibition, hits mostly inhibitors. actives 0.63% (n = 310,000); calls by dose curve; tested in A549 cells; note: nearly all actives have a fitted effect of over 35% in size
# Pf growth 48h – inhibits P. falciparum growth in the first generation, 48 h; actives 5.9% (n = 310,000); Potency, µM (titrated, usually from 28.7 µM), inactives show at the top dose activity change, negative = inhibition, hits mostly inhibitors; P. falciparum luciferase growth in erythrocytes, 48 h
#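 Cell-based growth assay: transgenic P. falciparum expressing firefly luciferase, cultured in red cells within RPMI 1640 containing 0.5% w/v Albumax, 24 mM bicarbonate and gentamycin. A drop in luciferase activity indicates inhibition.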
# Pf growth 96h – P. falciparum growth inhibition at 96 hours | P. falciparum luciferase reporter growth, 96 h | Potency, µM (top dose mostly 28.7 µM), without a hit: at the highest dose activity change, negative = inhibition, usual class: inhibitors | actives 6.9% (n = 320,000) | AID 504834
#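 Infected RBCs, 2% Hct / 0.05% parasitemia final; luciferase-reporter P. falciparum; cpd 96 h, 37 C, 5% CO2; luciferase detection reagent; luminescence.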
# * hit, by the source's call; i = inactive; ? = inconclusive; · = no result shown; [ ] = another dose, or the depositor's remark. Unless noted, calls come from the whole dose curve; as a rule, active = well fitted curve in the direction sought with a large enough effect; inconclusive = small, poorly fitted or top-dose-only effect, or another doubt; inactive = no such curve, though single readings can be large; an effect the other way counts as inactive or inconclusive. Unless noted, % is set by controls: 0 for no effect and ±100 for the full control effect; potency is the fitted concentration of half-maximal effect.
SMILES,AMA1 RON2 block,VACV Venus inh,VACV mCherry inh,Pf growth 48h,Pf growth 96h
O=[N+]([O-])c1cc(S(=O)(=O)Nc2cccc(Cl)c2)ccc1N/N=C/c1ccc(N2CCOCC2)cc1,4%,·,·,1.9µM*,?
Cc1ccc(NC(=O)c2ccc(CNS(=O)(=O)c3ccc4c(c3)C(C)(C)C(=O)N4C)cc2)cc1C,·,-24%,-27%,·,·
CCc1cccc(NCc2ccccc2-c2nnc(-c3ccccc3Cl)o2)c1,·,0%,-1%,·,·
COc1ccc(C2C(C#N)=C(C)NC3=C2C(=O)c2ccccc23)cc1 (stereo not given),1%,7%,2%,-22%,?
COc1ccc(-n2nc(C(=O)N3CCN(c4cccc(C(F)(F)F)c4)CC3)c3c4ccccc4n(C)c3c2=O)cc1Cl,·,0%,-15%,·,·
CCn1c(SCC(=O)N2CCc3ccccc32)nnc1-c1c[nH]c2ccccc12,17%,-14%,·,9.3µM*,·
COC(=O)CC1C(=O)NCCN1C(=O)CN1Cc2ccccc2OC(c2ccccc2)C1 (stereo not given),·,-7%,-9%,·,·
COc1ccc(NC(=O)CSc2c(C)nn(-c3nnc(C)c(=O)[nH]3)c2C)cc1,37%,-4%,-10%,-13%,12µM*
CC1CCN(c2nc3ccc(C(=O)NCc4ccc(Cl)cc4)cc3s2)CC1,·,-7%,-15%,·,·
CCOc1ccccc1C(=O)N1CCc2cc(OC)c(OC)cc2C1COc1ccc(OC)cc1 (stereo not given),·,4%,3%,·,·
CN(C)c1ccc(CNC(=O)c2cc3ccccn3n2)cc1,·,7%,-14%,·,·
O=C(NCc1ccc(F)cc1)c1ccc2c(c1)N(Cc1c(F)cccc1Cl)C(=O)CS2,·,-1%,6%,·,·
COc1ccc(CCNC(=O)CS(=O)(=O)c2cn(CC(=O)N(C(C)C)C(C)C)c3ccccc23)cc1OC,16%,-17%,-2%,?,10µM*
COCC(C)NC(=O)CCS(=O)(=O)c1nc(-c2ccc(OC)cc2)cc(C(F)(F)F)n1 (stereo not given),4%,6%,-10%,-19%,9.3µM*
COc1ccc(-n2ccn(CC(=O)NCc3ccc(C)cc3)c(=O)c2=O)cc1OC,·,-15%,-7%,·,·
CCc1ccccc1NC(=S)NC1CC2CCCC(C1)N2Cc1cccs1 (stereo not given),-6%,-28%,-12%,8.3µM*,1.5µM*
CCCCOc1ccc(C(=O)Nc2ccc(N3CCN(C(C)=O)CC3)cc2)cc1,-4%,-6%,-17%,·,53%
Cc1cc(-c2ccc(C)c(S(=O)(=O)NCCCN3CCCCCC3)c2)on1,-2%,-15%,-14%,15µM*,?
COc1cc(OC)c(NC(=O)c2ccc(-n3cnc4cccnc43)cc2)cc1Cl,·,3%,-2%,·,·
Cc1ccccc1SCC(=O)Nc1cc(C(F)(F)F)ccc1N1CCOCC1,-1%,-14%,-23%,2.1µM*,4.7µM*
CC1=C(C(=O)Nc2ccc(F)cc2F)C2(CCCCCC2)OC1=O,·,-10%,-3%,·,·
CC(C)(C)C1CCC2(CC1)SCC(=O)N2c1ccccc1 (stereo not given),4%,0%,-9%,12µM*,95%
O=S(=O)(c1ccc2c(c1)OCCO2)N1CCN(CCc2ccccc2)CC1,·,-11%,-14%,·,·
Cc1csc(NC(=O)c2c(-c3c(F)cccc3Cl)noc2C)n1,15%,·,·,12µM*,?
O=C(O)CCNc1ccc(NCCC(=O)O)c2c1C(=O)c1ccccc1C2=O,16µM*,20%,-9%,?,?
COc1cc(=O)n2c(c1C(=O)NCc1nonc1C)CCN(C(=O)c1cccc(C)c1C)CC2,·,0%,i,·,·
COc1ccc(C(=O)NCCn2ccc3ccccc32)cc1,1%,?,·,?,0%
Cc1cccc(-n2c(SCC(N)=O)nc3c(c2=O)C2(CCCC2)Cc2ccccc2-3)c1,-7%,?,?,17%,14%
CC1=C([N+](=O)[O-])C(c2ccccc2)C2=C(N1)c1ccccc1C2=O (stereo not given),?,?,13µM*,·,2.9µM*
